# FMDV inh: antivirals against foot and mouth disease virus. FMDV antiviral cell-based qHTS. Potency, µM (titrated, usually from 57.9 µM), without a hit: top-dose activity change, negative = inhibition, most hits filed as inhibitors. hit rate 1.2% among 410,000. AID 1159524; calls by dose curve; tested in HEK293T cells; further: read-out not given here; potency means the concentration at half of the fitted maximal effect; nearly all actives have a fitted effect of over 45% in size
# LASV entry inh: blocks Lassa virus binding to or entry into cells; Lassa virus pseudotype entry inhibition, cell reporter; Potency, µM (highest dose often 37.9 µM), for inactives: top-dose activity change, negative = inhibition, hits mostly inhibitors; hit rate 1.2% among 300,000; AID 540256; calls by dose curve; tested in HEK293 cells; further: potency means the concentration at half of the fitted maximal effect; nearly all actives have a fitted effect of over 50% in size
# Marburg entry inh: blocks Marburg virus binding to or entry into cells; Marburg virus pseudotyped entry inhibition, cell reporter; Potency, µM (top dose mostly 37.8 µM), inactives show top-dose activity change, negative = inhibition, usual class: inhibitors; hit rate 1.8% among 300,000; AID 540276; calls by dose curve; tested in HEK293 cells; further: potency means the concentration at half of the fitted maximal effect
# HCMV antiviral: human cytomegalovirus inhibition | hit rate 4.5% among 410,000 | activity change, negative = inhibition, % at 57.5 µM | HFF cells, HCMV-luciferase reporter, 72 h; active compounds read low | AID 1259415; in the data active means activity change below about -60%; inconclusive means no clear call, values can overlap the other calls; inactive means above about -39%
#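 Inhibition of viral replication was scored as loss of reporter luminescence in HFFs infected with HCMV-luciferase (MOI 1 PFU/cell) for 72 h; compounds tested at 2 doses, normalized to buffer and Salinomycin controls.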
# HCV inhibitor: blocks hepatitis C virus | AID 651820 | hit rate 3.4% among 340,000 | Potency, µM (top dose mostly 41.8 µM), without a hit: top-dose activity change, negative = inhibition, most hits filed as inhibitors | Huh7.5.1 HCVcc-Cre infection, luciferase reporter, 44 h; active means well fitted inhibition curve with a large enough effect; inconclusive means small, poorly fitted or top-dose-only effect, or another doubt; inactive means no such curve, though single readings can be large or run the other way; further: potency means the concentration at half of the fitted maximal effect
#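 Infectious HCV cell culture screen: compound-treated cells (1,000/well, pre-plated 4 h) are infected with HCVcc-Cre at roughly 0.5 moi and grown 44 h. Infection is quantified by luciferase signal after 15 min substrate incubation at room temperature.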
# * hit, by the source's call; u = inconclusive; x = not tested or not shown; + = active, no number; ! = not active in a repeat; [ ] = remark or other dose. In the library only some 7.9% were active in any assay of this set; here they are far more common. On the % scale 0 is the no-effect control and ±100 the full control effect.
SMILES,FMDV inh,LASV entry inh,Marburg entry inh,HCMV antiviral,HCV inhibitor
CCS(=O)(=O)Nc1ccc(C2=NN(C(=O)c3ccco3)C(c3ccc(Cl)o3)C2)cc1 (stereo not drawn),28µM*,u,u,2,22µM*
O=C1[C@@H]2Cc3c([nH]c4ccccc34)C(c3ccccc3)N2C(=O)CN1C1CCN(Cc2ccccc2)CC1 (stereo partly drawn),-2%,u,u,-76*,-19%
COc1ccc(C(=O)c2cn(Cc3ccc(C)cc3)c3cc4c(cc3c2=O)OCO4)cc1,-25%,u,u,-65*,x
CCOC(=O)c1cc(-c2ccc(C)cc2)n(CC(=O)NC2CCCCCC2)c1C,25%,x,u,-18,x
CCC(CC)C(=O)N1CCc2cc(OC)c(OC)cc2C1COc1ccc2c(C)cc(=O)oc2c1 (stereo not drawn),u,1%[46.1 µM],13%[46.1 µM],3,x
CN1CCN(C2Cc3cc(Cl)ccc3Sc3cc(F)ccc32)CC1 (stereo not drawn),u,u,u,-78*,u
O=C(CCn1c2c(c3ccccc31)CCCC2)NNC(=O)c1ccc(Cl)c([N+](=O)[O-])c1,3%,-4%,-9%,-29,10µM*
CCCSc1ncc(Cl)c(C(=O)Nc2sc3c(c2C(=O)OC)CCCC3)n1,-6%,-14%[46.1 µM],2%[46.1 µM],15,x
Cc1ccccc1Cc1nc2cccnc2n1C1CCN(C(=O)CC2NC(=O)c3ccccc32)CC1 (stereo not drawn),-24%,x,x,x,x
CCOC(=O)c1sc2ncnc(NCC(c3cccs3)N(C)C)c2c1C (stereo not drawn),4%,16%,u,-16,10µM*
CCOC(=O)c1ccc(CN2C(=O)C(n3cccc3)c3ccccc32)o1 (stereo not drawn),x,x,x,11,x
Fc1ccc2c(c1)c1n[nH]c(=S)nc1n2CCc1ccccc1,-6%,x,x,u,7%
COc1ccc(NC(=O)c2cc([N+](=O)[O-])ccc2N2CCCCC2)cc1OC,-24%,u,u,-18,25µM*
CCOc1ccc(-c2nn(-c3ccccc3)cc2C2NC(=O)NC(C)=C2C(=O)OC(C)C)cc1 (stereo not drawn),-5%,-23%[46.1 µM],u,-67*,x
CCOc1ccc(NC(=O)c2oc3ccccc3c2NC(=O)C(C)(C)C)cc1,-4%,-22%[46.1 µM],u,-20,x
Cc1ccc(-c2nnc(NCCCO)c3ccccc23)cc1,-16%,x,x,29,u
Cc1cccc2cc(C#N)c(SCC#N)nc12,-24%,x,x,-67*,4%
COc1ccc(S(=O)(=O)N2CCC(n3c(C)nc4cccnc43)CC2)cc1Cl,-4%,-14%[46.1 µM],x,-29,x
CCOC(=O)N1CCN(C(=O)c2ccc3c(c2)N(Cc2cc(C)ccc2C)C(=O)c2ccccc2S3=O)CC1 (stereo not drawn),u,u,u,-88*!,u
CCOC(=O)Nc1ccc2c(c1)N(C(=O)CN1CCN(C)CC1)c1ccccc1CC2,-4%,x,x,6,-8%
CN(Cc1ccccc1)C(=O)c1ccc(CSc2nc3cccnc3n2Cc2ccccc2F)cc1,u,-18%[46.1 µM],x,-31,x
O=C(OCC(F)(F)F)c1cccc(COc2ccc3ccccc3c2)c1,u,u,1.3µM*,166,0%
Cc1cc(OCC(=O)Nc2ccc(N3CCCC3)cc2)cc(C)c1Cl,-15%,7%,0%,70,u
O=C(NC1CCCC1)c1cc(COc2ccc3ncccc3c2)on1,u,x,x,x,3.5µM*
O=C(c1ccc(Br)cc1)N(C1=NCCCCS1)c1ccccc1,u,u,-18%,-63*,8%
SMILES,FMDV inh,LASV entry inh,Marburg entry inh,HCMV antiviral,HCV inhibitor
O=C(N/N=C/c1cc(Br)ccc1O)c1ccncc1,18%,u,2.8µM*,0,u
COC1=C[C@H](C(=O)N[C@H]2CCCC[C@H]2NC(C)=O)[C@@]2(C)Cc3ccccc3[C@@H]2CC1=O,x,x,-12%[14.2 µM],x,x
Cc1ccc(C(=O)Nc2cccc(S(=O)(=O)N3CCCCC3)c2)cc1S(=O)(=O)N1CCOCC1,u,x,x,-37,8.9µM*
CCOc1ccc(-c2cc3c(=O)n(CC(=O)NCc4ccc(C)cc4)ccn3n2)cc1,24%,23%[46.1 µM],x,21,x
Nc1cc2sc(-c3ccc(C(=O)O)cc3)nc2cc1Cl,-60%,13µM*,13µM*,2,38%
CCCOc1ccc(C(=O)NNC(=S)NC(C)=O)cc1,10%,u,u,-94*,u
CC(=O)/C=C/c1ccccc1,-3%,x,x,-28,10%
O=C(NCc1ccc(Cl)cc1)C1CCN(S(=O)(=O)c2ccc(N3CCCC3=O)cc2)CC1,u,x,x,u,11µM*
COc1ccc(OC)c(NC(=O)c2cc3c(=O)oc4ccccc4c3s2)c1,-5%,16%[46.1 µM],19%[46.1 µM],10,x
O=C(CSc1nc2ccc(Nc3nc(N4CCOCC4)nc(N4CCOCC4)n3)cc2s1)Nc1ccccc1Cl,-18%,u,u,x,u
COc1ccccc1C(=O)N1CCN(c2nc3cc(C)c(C)cc3cc2C#N)CC1,u,10µM*,8.9µM*,u,u
O=C(Nc1ccc(S(=O)(=O)N2CCCCC2)cc1)c1ccc(Cl)nc1,40µM*,x,x,-75*,u
CCN(Cc1ccccc1)C(=O)Cn1cc(S(=O)(=O)Cc2cccc(Cl)c2)c2ccccc21,24%,-16%[46.1 µM],x,0,x
O=C(C[n+]1cc(-c2ccccc2)n2c1CCCCC2)c1ccc(Cl)cc1,-8%,-28%[46.1 µM],-11%[46.1 µM],5,-19%
CCn1c(CNC(=O)C23CC4CC(CC(C4)C2)C3)nnc1SCC(=O)Nc1ccc(C)cc1,-29%,-16%[46.1 µM],-19%[46.1 µM],14,x
CCOc1ccc(C(=O)NCCc2ccccc2)cc1,x,8.2µM*,u,10,-7%
Cc1ccccc1C(O)c1nnc(Nc2ccc(Oc3ccccc3)cc2)s1 (stereo not drawn),x,x,x,-2,x
CCC(C)c1ccccc1NC(=O)COC(=O)c1ccc2[nH]c3c(c2c1)CCCC3 (stereo not drawn),28µM*,u,2.2µM*,-100*,u
CCc1nnc(SCc2ccc(F)cc2Cl)c2cc3sccc3n12,-11%,1%[46.1 µM],x,u,x
CC(=NNC(=O)c1ccncc1)c1ccc2ccccc2c1O,-2%,5µM*,7.9µM*,-77*,u
COc1ccc(-c2csc(C3=C(O)CN(Cc4ccc(S(N)(=O)=O)cc4)C3=N)n2)cc1OC,3%,2%,2%,-7,-16%
Cc1ccc(Nc2nccc(N(C)c3ccc4c(C)n(C)nc4c3)n2)cc1S(N)(=O)=O,x,x,x,-84*,x
COc1ccc(CNCC(O)(c2ccccc2)c2ccc(F)cc2)cc1 (stereo not drawn),-4%,14%[46.1 µM],11µM*,u,8%
CCCNC(=O)C1(C)CCCN(Cc2ccccc2Cl)C1 (stereo not drawn),-2%,x,x,-77*,x
O=c1c(=O)n(-c2ccccc2)ccn1Cc1cccc(C(F)(F)F)c1,-1%,12%[46.1 µM],x,u,x
Cc1cccc(C(=O)NCc2nc(-c3ccccc3NC(=O)C3CCCO3)oc2C)c1 (stereo not drawn),5%,x,x,x,x
